PubChem BioAssay (NCI)
This is part of a sample that, as a whole, favours compounds with a hit. Of some 83,000 tested, about 20% had one in any assay.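 48-hour exposure, single concentration, 96-well plates; percent growth endpoint where 0 means no net growth. Active: below 10.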 Calls of active or inactive are those of the source.

Columns and labels:
Assay in all cases: NCI-60 one-dose screen, 48 h (100 = growth as untreated, 0 = no growth, -100 = all killed)
Conditions in all cases: 10 µM unless noted
SK-MEL-2 melanoma = test system: SK-MEL-2 melanoma
SN12C renal = test system: SN12C renal
UO-31 renal = test system: UO-31 renal
TK-10 renal = test system: TK-10 renal
ACHN renal = test system: ACHN renal
CAKI-1 renal = test system: CAKI-1 renal
CCRF-CEM leukemia = test system: CCRF-CEM leukemia
MOLT-4 leukemia = test system: MOLT-4 leukemia
A498 renal = test system: A498 renal
EKVX NSCLC = test system: EKVX NSCLC

Measured: growth

Nc1c(C(=O)Nc2c(Cl)cccc2Cl)sc2nc3c(cc12)CCCC3
inactive: SK-MEL-2 melanoma 75.8% | SN12C renal 69.6% | UO-31 renal 84.3% | TK-10 renal 90.2% | ACHN renal 87.7% | CAKI-1 renal 79.3% | CCRF-CEM leukemia 55.1% | MOLT-4 leukemia 46.9%

N#C/C(=C\c1ccc(-c2cccc(C(F)(F)F)c2)o1)c1nc(-c2ccco2)cs1
inactive: SK-MEL-2 melanoma 103% | SN12C renal 89.2% | UO-31 renal 62.8% | TK-10 renal 49.1% | ACHN renal 87.2% | CAKI-1 renal 87.1% | A498 renal 104% | CCRF-CEM leukemia 93.7% | MOLT-4 leukemia 93%

OCCNc1nc(Nc2ccc(Cl)c(Cl)c2)nc2ccccc12
inactive: SK-MEL-2 melanoma 64.1% | SN12C renal 37.2% | UO-31 renal 47.6% | TK-10 renal 50% | ACHN renal 59.7% | A498 renal 47% | CCRF-CEM leukemia 15.7%
active: MOLT-4 leukemia 6.93%

Brc1cnc2[nH]cc(-c3nnc(-c4ccccc4)o3)c2c1
inactive: SK-MEL-2 melanoma 73.3% | SN12C renal 79.9% | UO-31 renal 45.2% | TK-10 renal 58.9% | ACHN renal 28.9% | CAKI-1 renal 34.2% | CCRF-CEM leukemia 102% | MOLT-4 leukemia 74.3%

NC(=O)[C@@H]1CC2CCC1C2 (some centres undefined)
inactive: SK-MEL-2 melanoma 119% | SN12C renal 114% | UO-31 renal 99.7% | TK-10 renal 120% | ACHN renal 102% | A498 renal 87.9% | CCRF-CEM leukemia 37.4% | MOLT-4 leukemia 102%

CN1CCN(c2nc(-c3cccc4ccccc34)nc3sc4c(c23)CCCCCC4)CC1
inactive: SK-MEL-2 melanoma 106% | SN12C renal 75.9% | UO-31 renal 46% | TK-10 renal 113% | ACHN renal 82.7% | A498 renal 94.2% | CCRF-CEM leukemia 75.2% | MOLT-4 leukemia 74%

CC(C)(C)c1[nH]nc2c1C(c1cc3ccccc3[nH]c1=O)Nc1cc(C(=O)OCc3ccccc3)ccc1N2 (centres undefined)
inactive: SK-MEL-2 melanoma 67% | SN12C renal 61.2% | UO-31 renal 47.2% | TK-10 renal 47.6% | ACHN renal 28.6% | CAKI-1 renal 54.6% | A498 renal 65% | CCRF-CEM leukemia 37.9% | MOLT-4 leukemia 18%

CC1(C)C(=O)/C(=C\c2ccco2)C[C@]2(C)[C@H]3CC[C@@H]4[C@@H](C(=O)/C=C/c5ccco5)CC[C@@]4(C)[C@]3(C)CC[C@@H]12
inactive: SN12C renal 87.2% | UO-31 renal 58.9% | TK-10 renal 107% | ACHN renal 19.3% | CAKI-1 renal 53.9% | A498 renal 91.3% | CCRF-CEM leukemia 50.6% | MOLT-4 leukemia 68.3%
active: SK-MEL-2 melanoma -0.219%

COc1cc(-c2nc(-c3ccccc3)c(-c3ccccc3)[nH]2)cc(OC)c1O
active: SK-MEL-2 melanoma -39.7% | SN12C renal 2.29% | UO-31 renal 5.85% | TK-10 renal 0.953% | CCRF-CEM leukemia -0.116% | MOLT-4 leukemia 4.88%
inactive: ACHN renal 15.2% | A498 renal 82.8%

OCC12CCCC(CO)(COC1)C2O (centres undefined)
inactive: SK-MEL-2 melanoma 117% | SN12C renal 101% | UO-31 renal 91.1% | TK-10 renal 113% | ACHN renal 103% | A498 renal 97.9% | MOLT-4 leukemia 126%
active: CCRF-CEM leukemia -57.2%

c1cnc2[nH]cc(-c3csc(-c4cn(CCCN5CCCCC5)c5ccccc45)n3)c2c1
inactive: SK-MEL-2 melanoma 93.7% | SN12C renal 63.4% | UO-31 renal 43.8% | TK-10 renal 115% | ACHN renal 60.2% | A498 renal 83.8%
active: CCRF-CEM leukemia 6.17% | MOLT-4 leukemia -10.6%

O=C(/C=C/c1cccc2ccccc12)Nc1ncc(Cc2ccccc2)s1
active: A498 renal -10.8%
inactive: SK-MEL-2 melanoma 43.4% | SN12C renal 32.1% | UO-31 renal 32.2% | TK-10 renal 31.7% | CAKI-1 renal 22.5% | CCRF-CEM leukemia 10.4% | MOLT-4 leukemia 18%

CC1(C)C=CC[C@]2(C)[C@H]3CC[C@@H]4[C@H]5[C@H](C(=O)/C=C/c6cccnc6)CC[C@]5(CO)CC[C@@]4(C)[C@]3(C)CC[C@@H]12
active: EKVX NSCLC -36.7% | SN12C renal -40% | UO-31 renal -100% | TK-10 renal -90.7% | ACHN renal -100% | CAKI-1 renal -75.5% | A498 renal -78.8% | CCRF-CEM leukemia -2.65% | MOLT-4 leukemia -30.6%

COc1ccc(C2CC(=O)c3c(nc4ccc(Cl)cc4c3N)C2)cc1 (centres undefined)
inactive: EKVX NSCLC 97.6% | SN12C renal 101% | UO-31 renal 92.2% | TK-10 renal 80.6% | ACHN renal 105% | CAKI-1 renal 88.5% | A498 renal 100% | CCRF-CEM leukemia 91.6% | MOLT-4 leukemia 95.1%

Cc1ccc(Sc2sc(-c3ccccc3)nc2[P+](c2ccccc2)(c2ccccc2)c2ccccc2)cc1
active: SK-MEL-2 melanoma -37.8% | SN12C renal 6% | UO-31 renal -39.1% | ACHN renal 6.46% | CAKI-1 renal -14.2% | A498 renal -43.5% | CCRF-CEM leukemia 7.63% | MOLT-4 leukemia -48.2%

CCC(=O)c1c(C)[nH]c(C)c1C
active: ACHN renal -33.4%
inactive: EKVX NSCLC 103% | SN12C renal 95.5% | UO-31 renal 67.1% | TK-10 renal 99.4% | CAKI-1 renal 46.4% | A498 renal 103% | CCRF-CEM leukemia 98.5% | MOLT-4 leukemia 84%

COc1ccc(/C=C2\N=C(c3ccccc3)N(c3cc(OC)c(OC)cc3C(=O)N3N=C(C)CC3=O)C2=O)cc1
inactive: SK-MEL-2 melanoma 91.1% | SN12C renal 93.7% | UO-31 renal 68.9% | TK-10 renal 113% | CAKI-1 renal 92.3% | A498 renal 50.8% | MOLT-4 leukemia 57.9%

Cc1cc2nc3c4cc(Cl)ccc4n(CCN(C)C)c3nc2cc1C
active: UO-31 renal -45% | ACHN renal -10% | CAKI-1 renal -7.17% | MOLT-4 leukemia 2.26%
inactive: EKVX NSCLC 20.4% | SN12C renal 17.7% | TK-10 renal 19.4% | A498 renal 73.9% | CCRF-CEM leukemia 24.6%

COc1cccc(-c2nn(-c3ccccc3)cc2-c2ccnc(NCCCNS(=O)(=O)c3ccc(C(F)(F)F)cc3)c2)c1
active: MOLT-4 leukemia -0.667%
inactive: EKVX NSCLC 46.5% | SN12C renal 23% | UO-31 renal 11.3% | TK-10 renal 42.1% | ACHN renal 22.4% | CAKI-1 renal 27.2% | A498 renal 20.3% | CCRF-CEM leukemia 16.8%

COC(=O)[C@]12CC[C@@H](C)[C@H](C)[C@@H]1C1=CC[C@@H]3[C@@]4(C)C[C@@H](OC(C)=O)[C@H](OC(C)=O)[C@@](C)(COC(C)=O)[C@@H]4[C@H](O)C[C@@]3(C)[C@]1(C)CC2
active: TK-10 renal -1.29% | A498 renal 5.15% | MOLT-4 leukemia 3.95%
inactive: EKVX NSCLC 10.7% | SN12C renal 11% | UO-31 renal 10.9% | ACHN renal 11.8% | CAKI-1 renal 11.6% | CCRF-CEM leukemia 12%

COc1cc(-c2cc3ncccc3c3nc(OCCN(C)C)c4cccnc4c23)cc(OC)c1OC
inactive: EKVX NSCLC 32.8% | CCRF-CEM leukemia 14.5%
active: SN12C renal 2.68% | UO-31 renal -70% | TK-10 renal -82.7% | ACHN renal -74.5% | CAKI-1 renal -37.3% | A498 renal -72.6% | MOLT-4 leukemia 2.03%

O=C1C=C(C(O)c2ccc(O)cc2)C(=O)c2ccccc21 (centres undefined)
inactive: SK-MEL-2 melanoma 109% | SN12C renal 107% | UO-31 renal 69.2% | TK-10 renal 103% | ACHN renal 92.7% | MOLT-4 leukemia 84.8%

COC(=O)[C@]12CC[C@@H](C)[C@H](C)[C@@H]1C1=CC[C@@H]3[C@@]4(C)C(c5ncon5)=C[C@@](C)(CO)C4=CC[C@@]3(C)[C@]1(C)CC2
inactive: CAKI-1 renal 20.6%
active: EKVX NSCLC -76.5% | SN12C renal -14.4% | UO-31 renal -93.5% | TK-10 renal 1.76% | ACHN renal -89.4% | A498 renal -36.4% | CCRF-CEM leukemia -52.5% | MOLT-4 leukemia -42.8%

N#Cc1c(-c2ccc(O)cc2)c2c(N)nn(-c3ccccc3)c2[nH]c1=O
inactive: EKVX NSCLC 101% | SN12C renal 104% | UO-31 renal 71.8% | TK-10 renal 137% | ACHN renal 100% | CAKI-1 renal 97.1% | A498 renal 108% | CCRF-CEM leukemia 110% | MOLT-4 leukemia 98.1%

COc1ccc(-c2n/c(=C\c3c(O)[nH]c4ccc(OC)cc34)cc3c2=Nc2ccccc2-3)cc1
inactive: SK-MEL-2 melanoma 96.6% | SN12C renal 89.4% | UO-31 renal 73.6% | CAKI-1 renal 103% | A498 renal 87.2%
active: TK-10 renal -10.8% | MOLT-4 leukemia -35.4%

COc1ccc2[nH]c(-c3ccc(Cl)cc3)cc(=O)c2c1
inactive: SK-MEL-2 melanoma 96.3% | SN12C renal 93.6% | UO-31 renal 94.4% | TK-10 renal 93.4% | ACHN renal 103% | CCRF-CEM leukemia 36.3% | MOLT-4 leukemia 99.2%

C/C(=N/NC(N)=S)C(=O)O
inactive: SK-MEL-2 melanoma 118% | SN12C renal 80.6% | UO-31 renal 73.6% | TK-10 renal 119% | A498 renal 110% | MOLT-4 leukemia 27.7%

NC1=NN(c2ccccc2)C(=O)/C1=C/c1ccc(Cl)cc1
inactive: EKVX NSCLC 96% | SN12C renal 94.6% | UO-31 renal 78.3% | TK-10 renal 91.2% | ACHN renal 93.9% | CAKI-1 renal 97% | A498 renal 99.7% | CCRF-CEM leukemia 101% | MOLT-4 leukemia 102%

CC(C)(C)n1cc(-c2ccnc(NCCCNS(=O)(=O)c3ccc(Cl)cc3)c2)c(-c2cccc(F)c2)n1
inactive: EKVX NSCLC 56.2% | SN12C renal 73.9% | UO-31 renal 66.5% | TK-10 renal 111% | ACHN renal 80.8% | CAKI-1 renal 77.9% | A498 renal 108% | CCRF-CEM leukemia 66.7% | MOLT-4 leukemia 55.1%
